Assay [1] can be described thus: Nuclear factor erythroid 2-related factor 2/antioxidant responsive element (Nrf2/ARE) small molecule agonists: qHTS cell viability counter screen in human keratinocytes (AID 1919968; active = well fitted curve in the direction sought with a large enough effect in the repeat runs; an effect the other way counts as inactive or inconclusive; also: nearly all actives have a fitted effect of over 55% in size). An outline of the steps: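 Seed 1,500 KeratinoSens cells per well, then incubate 5 h at 37 C/5% CO2. Add compounds in DMSO and incubate 23 h. Add CellTiter-Fluor, wait 1 h and read fluorescence.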

The nature of assay [2]: Nuclear factor erythroid 2-related factor 2/antioxidant responsive element (Nrf2/ARE) small molecule agonists: luciferase reporter gene qHTS assay in human keratinocytes (AID 1919969). Also: nearly all actives have a fitted effect of over 35% in size. Also: potency is read from the fitted curve at half-maximal effect. For orientation: Reporter assays use an easily measured gene product as a stand-in for the process of interest.
Assay [3] addresses Gonadotropin-releasing hormone receptor (Homo sapiens) (UniProt P30968). The assay is described as follows: Human gonadotropin-releasing hormone receptor (GnRHR) small molecule agonists, calcium flux assay in GnRHR-HEK293 cells (AID 1920063). Also: nearly all actives have a fitted effect of over 35% in size. An outline of the steps: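 Cells: HEK293 stably expressing human GnRHR. Steps: overnight (18 h) culture, 1 h calcium dye loading at 37 C, compound addition, kinetic fluorescence read at 480/540 nm. Each compound tested at 15 concentrations in triplicate.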
Background: Calcium flux is commonly read through the fluorescence of an indicator in the cells.

In assay [4] the target is KiSS-1 receptor (Homo sapiens) (UniProt Q969F8). The assay is described as follows: Human kisspeptin (KISS1R) small molecule agonists, calcium flux assay in KISS1R-HEK293 cells (AID 1920064; active = well fitted curve in the direction sought with a large enough effect in the repeat runs; an effect the other way counts as inactive or inconclusive). An outline of the steps:
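Cells plated and incubated 18 h; dye added, 1 h at 37 C; compounds in DMSO pinned in; signal read at 480/540 nm every second for 3 min. Each compound tested at 15 concentrations in triplicate.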

The nature of assay [5]: G protein-coupled receptor (GPCR) small molecule agonists, calcium flux assay: HEK293 wild type cell line counter screen (AID 1920065). The procedure, abridged:
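Counter-screen of the Tox21 10K library for non-specific calcium release: dye-loaded cells received compounds in DMSO and were monitored by kinetic fluorescence (480/540 nm, 3 min). Fifteen concentrations, run in triplicate.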

The nature of assay [6]: p53 small molecule agonists, cell-based qHTS assay with human liver microsomes (AID 1963577).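 Also: p53 response element beta-lactamase reporter cells with liver microsomes plus NADPH.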 The procedure, abridged: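 16 h, 37 C exposure of p53RE-bla cells to compounds with human liver microsomes and NADPH (0.5 mg/mL final each); detection via LiveBLAzer mixture, 2 h dark at room temperature.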
For orientation: qHTS replaces the single test concentration by a dilution series.

The nature of assay [7]: p53 small molecule agonists, cell-based qHTS assay with rat liver microsomes (AID 1963578). The procedure, abridged:
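With rat liver microsomes and NADPH present (0.5 mg/mL final each), p53RE-bla cells are treated with compound for 16 h at 37 C. LiveBLAzer detection mixture is then applied for 2 h at room temperature in the dark.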

Assay [8] can be described thus: p53 small molecule agonists, cell-based qHTS assay with human liver microsomes: qHTS cell viability counter screen (AID 1963579). Also: nearly all actives have a fitted effect of over 45% in size. The procedure, abridged: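 In this multiplexed counter screen, the reporter plates were subsequently treated with CellTiter-Glo so that cell viability, reflected by luminescence, could be recorded for p53RE-bla cells dosed 16 h with compounds under microsomal activation (HLM and NADPH).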

Assay [9] is described as follows: p53 small molecule agonists, cell-based qHTS assay (AID 1963582; active = well fitted activation curve with a large enough effect in the signal ratio in the repeat runs, not every such curve was filed as active; the % refers to the signal ratio). The procedure, abridged:
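Quantitative HTS in p53RE-bla cells: after a 5 h settling period, compounds delivered in DMSO were left on cells for 16 h at 37 C, and reporter induction was measured as fluorescence following 2 h substrate loading.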

Assay [10] deals with 5-hydroxytryptamine receptor 2A (Homo sapiens) (UniProt P28223). The assay is described as follows: 5-hydroxytryptamine receptor 2A (HTR2A) small molecule antagonists, cell-based qHTS assay (AID 1963586). Also: nearly all actives have a fitted effect of over 45% in size. The procedure, abridged: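 Antagonist-mode intracellular calcium assay: DOI (4 nM) added after 5 min compound pre-incubation at room temperature to dye-loaded HTR2A-CHO cells. Fluorescence followed for 3 min, sampled every second.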

The target is the same in assay [11]. The assay is described as follows: 5-hydroxytryptamine receptor 2A (HTR2A) small molecule agonists, cell-based qHTS assay (AID 1963587). Also: nearly all actives have a fitted effect of over 30% in size. The procedure, abridged:
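HTR2A-CHO cells, plated 18 h at 37 C/5% CO2, dye-loaded 1 h at 37 C; compounds in DMSO added by pin tool (agonist mode). Intracellular calcium flux read as kinetic fluorescence on FDSS over 2 min at 1 s intervals.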

The target of assay [12] is Muscarinic acetylcholine receptor M1 (Homo sapiens) (UniProt P11229). The assay is described as follows: Cholinergic receptor muscarinic 1 (CHRM1) small molecule antagonists, cell-based qHTS assay (AID 1963588). Also: nearly all actives have a fitted effect of over 40% in size. The procedure, abridged: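 CHRM1-CHO calcium-flux assay, antagonist mode. Cells were seeded 18 h, dye-loaded 1 h at 37 C and given compound for 5 min at RT, then acetylcholine was added at 50nM. FDSS fluorescence was read 3 min; 15 concentrations, three runs.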

The target is the same in assay [13]. The assay is described as follows: Cholinergic receptor muscarinic 1 (CHRM1) small molecule agonists, cell-based qHTS assay (AID 1963589). Also: nearly all actives have a fitted effect of over 35% in size. An outline of the steps: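 Agonist-mode qHTS in CHO cells stably carrying human muscarinic M1. Intracellular calcium is tracked by fluorescence every second after compound transfer; each compound runs at 15 concentrations in three independent runs.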

A short description of assay [14]: cAMP Responsive Elements (CRE) small molecule antagonists, cell-based qHTS assay (AID 1963591; active = well fitted inhibition curve with a large enough effect in the signal ratio in the repeat runs, not every such curve was filed as active; the % refers to the signal ratio). An outline of the steps:
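Antagonist mode: test compounds are co-incubated with the adenylyl cyclase activator NKH477 (0.25 uM final) on CRE-bla HEK293T cells for 3 h at 37 °C, followed by LiveBLAzer substrate loading.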

Assay [15] concerns the target Beta-2 adrenergic receptor (Homo sapiens) (UniProt P07550). The assay is described as follows: Adrenergic beta2 receptor (ADRB2) small molecule antagonists, cell-based qHTS assay (AID 1963592). Also: series mostly up to about 92 µM; nearly all actives have a fitted effect of over 50% in size. An outline of the steps: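 Cells (CHO, stable ADRB2 overexpression) incubated 18-20hr at 37C; compounds added from DMSO; agonist mix (1nM isoproterenol, 100uM IBMX, 25uM Ro-20-1724) added; 0.5hr RT; d2-cAMP and anti-cAMP-cryptate added; 1hr RT; 665/615 nm read.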

Assay [16] concerns the target D(2) dopamine receptor (Homo sapiens) (UniProt P14416). The assay is described as follows: Dopamine D2 receptor (DRD2) small molecule agonists, cell-based qHTS assay (AID 1963594). Also: nearly all actives have a fitted effect of over 35% in size. The procedure, abridged: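 HEK293 cells stably expressing DRD2 were cultured 24 h at 37 C, then given Ro20-1724 (0.1 mM final) and compounds for 10 min at room temperature. NKH477 (200nM) was then added for 30 min. cAMP was read by HTRF.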

Assay [17] has the same target. The assay is described as follows: Dopamine D2 receptor (DRD2) small molecule antagonists, cell-based qHTS assay (AID 1963595; active = well fitted inhibition curve with a large enough effect in the signal ratio in the repeat runs, with a control signal flat; the % refers to the signal ratio; also: potency is read from the fitted curve at half-maximal effect). The procedure, abridged:
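Antagonist mode in DRD2-HEK293 cells: after compound addition with 0.1 mM Ro20-1724, cells received quinpirole (12 nM) and NKH477 (200 nM) for 30 min at room temperature; HTRF cAMP read after 1 h detection.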

Assay [18] is described as follows: cAMP Responsive Elements (CRE) small molecule agonists, cell-based qHTS assay (AID 1963590). The procedure, abridged:
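Agonist mode qHTS in CRE-bla HEK 293T cells: compounds dosed from DMSO for 3 h at 37 C/5% CO2, followed by LiveBLAzer B/G FRET substrate for 2 h at room temperature.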

Assay [19] is described as follows: p53 small molecule agonists, cell-based qHTS assay with rat liver microsomes: qHTS cell viability counter screen (AID 1963580). Also: nearly all actives have a fitted effect of over 45% in size. The procedure, abridged: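 In HCT-116 cells carrying a p53 response element-bla reporter, compounds were metabolically activated in situ by rat liver microsomes with NADPH over 16 h. Cell ATP content then served as the cytotoxicity measure.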

Values without a mark were called inactive. Inconclusive results are not listed. The source made the active and inactive calls. Unless noted, calls follow the shape of the full dose curve.

Chain of Muscarinic acetylcholine receptor M1 (Homo sapiens) (P11229 whole entry, looked up): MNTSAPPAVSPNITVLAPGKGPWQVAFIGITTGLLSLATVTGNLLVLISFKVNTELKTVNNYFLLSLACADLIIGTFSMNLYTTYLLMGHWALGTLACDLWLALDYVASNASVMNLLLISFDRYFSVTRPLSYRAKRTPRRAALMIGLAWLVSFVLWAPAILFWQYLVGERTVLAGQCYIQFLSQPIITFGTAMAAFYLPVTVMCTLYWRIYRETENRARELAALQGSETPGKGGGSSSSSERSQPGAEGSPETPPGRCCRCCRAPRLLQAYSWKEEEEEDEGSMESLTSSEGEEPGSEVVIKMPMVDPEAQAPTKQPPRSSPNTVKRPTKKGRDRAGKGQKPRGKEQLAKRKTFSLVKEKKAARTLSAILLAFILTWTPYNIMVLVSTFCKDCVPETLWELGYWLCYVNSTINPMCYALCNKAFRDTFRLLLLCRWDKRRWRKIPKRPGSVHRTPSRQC
Chain of D(2) dopamine receptor (Homo sapiens) (P14416 whole entry, looked up): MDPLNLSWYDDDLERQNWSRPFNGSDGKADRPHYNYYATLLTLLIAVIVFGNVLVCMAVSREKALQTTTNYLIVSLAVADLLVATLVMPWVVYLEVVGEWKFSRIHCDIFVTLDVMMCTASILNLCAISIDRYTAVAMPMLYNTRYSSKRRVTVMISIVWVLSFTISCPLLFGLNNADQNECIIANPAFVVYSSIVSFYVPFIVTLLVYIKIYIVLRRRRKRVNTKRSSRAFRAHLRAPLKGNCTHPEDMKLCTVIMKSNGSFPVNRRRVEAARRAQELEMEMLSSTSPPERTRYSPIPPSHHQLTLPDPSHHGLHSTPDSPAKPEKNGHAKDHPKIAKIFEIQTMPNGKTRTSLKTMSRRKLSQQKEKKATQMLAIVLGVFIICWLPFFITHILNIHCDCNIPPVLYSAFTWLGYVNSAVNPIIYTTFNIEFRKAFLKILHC
Chain of 5-hydroxytryptamine receptor 2A (Homo sapiens) (P28223 whole entry, looked up): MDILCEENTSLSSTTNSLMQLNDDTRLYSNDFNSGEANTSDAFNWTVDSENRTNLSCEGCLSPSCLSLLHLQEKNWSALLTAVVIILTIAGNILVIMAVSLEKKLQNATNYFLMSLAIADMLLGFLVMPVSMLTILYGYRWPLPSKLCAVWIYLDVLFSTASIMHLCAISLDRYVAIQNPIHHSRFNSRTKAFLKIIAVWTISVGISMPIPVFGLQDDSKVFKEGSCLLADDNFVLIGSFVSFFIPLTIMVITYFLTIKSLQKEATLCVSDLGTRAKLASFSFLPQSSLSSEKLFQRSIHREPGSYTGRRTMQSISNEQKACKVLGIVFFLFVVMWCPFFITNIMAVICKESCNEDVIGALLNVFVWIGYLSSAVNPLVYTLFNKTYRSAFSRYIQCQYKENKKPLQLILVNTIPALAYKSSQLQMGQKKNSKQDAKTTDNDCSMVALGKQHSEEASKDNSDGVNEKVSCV
Chain of Beta-2 adrenergic receptor (Homo sapiens) (P07550 whole entry, looked up): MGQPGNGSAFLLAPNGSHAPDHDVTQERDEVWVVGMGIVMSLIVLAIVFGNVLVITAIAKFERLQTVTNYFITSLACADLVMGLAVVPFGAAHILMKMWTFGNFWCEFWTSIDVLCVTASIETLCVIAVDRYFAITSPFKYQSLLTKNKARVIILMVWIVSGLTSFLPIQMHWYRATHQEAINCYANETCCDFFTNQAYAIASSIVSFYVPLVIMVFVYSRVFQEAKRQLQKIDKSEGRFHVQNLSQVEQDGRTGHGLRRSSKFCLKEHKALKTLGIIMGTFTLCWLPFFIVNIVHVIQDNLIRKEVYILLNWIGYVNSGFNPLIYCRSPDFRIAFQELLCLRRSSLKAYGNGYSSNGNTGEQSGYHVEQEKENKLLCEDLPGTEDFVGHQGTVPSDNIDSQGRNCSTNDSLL
Chain of Gonadotropin-releasing hormone receptor (Homo sapiens) (P30968 whole entry, looked up): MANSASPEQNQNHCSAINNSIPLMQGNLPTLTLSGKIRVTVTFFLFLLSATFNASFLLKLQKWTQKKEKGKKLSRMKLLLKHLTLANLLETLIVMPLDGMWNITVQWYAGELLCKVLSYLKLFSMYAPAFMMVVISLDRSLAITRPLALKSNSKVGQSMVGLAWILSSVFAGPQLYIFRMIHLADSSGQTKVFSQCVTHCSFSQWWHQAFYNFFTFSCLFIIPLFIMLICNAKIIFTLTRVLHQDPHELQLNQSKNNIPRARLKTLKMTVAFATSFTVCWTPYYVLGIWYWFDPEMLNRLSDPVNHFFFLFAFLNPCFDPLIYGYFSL
Chain of KiSS-1 receptor (Homo sapiens) (Q969F8 whole entry, looked up): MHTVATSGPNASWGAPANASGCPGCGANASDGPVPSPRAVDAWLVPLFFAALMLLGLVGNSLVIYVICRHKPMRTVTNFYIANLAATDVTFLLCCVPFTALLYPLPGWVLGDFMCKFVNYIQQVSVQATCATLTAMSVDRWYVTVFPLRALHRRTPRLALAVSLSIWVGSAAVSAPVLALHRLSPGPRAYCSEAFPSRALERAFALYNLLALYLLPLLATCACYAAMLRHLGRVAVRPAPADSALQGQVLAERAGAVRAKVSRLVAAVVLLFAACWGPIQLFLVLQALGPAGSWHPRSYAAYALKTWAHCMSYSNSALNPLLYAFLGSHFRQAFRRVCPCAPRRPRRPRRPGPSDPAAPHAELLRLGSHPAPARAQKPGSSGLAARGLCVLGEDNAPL

For the compound `O=c1c(O)c(O)c1=O`, the Potency result in assay [1], in assay [2], in [3], in assay [6], in assay [7] and in assay [8] was “inactive” throughout. Further, the Potency entry in assay [9], in assay [10], in assay [11], in [12], in [13] and in [14] was “inactive” throughout. In addition, the Potency result in assay [15], in assay [16] and in [17] was “inactive” each time. In addition, the result in assay [4] and in assay [5] was inactive.
With `COCCC(=O)OC`, the Potency entry in assay [1], in [3], in [6], in assay [7], in [8] and in assay [9] was “inactive” throughout. In addition, the Potency result in assay [10], in assay [11], in assay [12], in [13], in [18] and in [14] was “inactive” throughout. Besides, the Potency result in assay [15] and in [16] was “inactive” each time. Moreover, the Potency in assay [2] is 68.6 µM (active). Moreover, the outcome in assay [4] and in [5] was inactive.
Take `CCCCC1=NC2(CCCC2)C(=O)N1Cc1ccc(-c2ccccc2-c2nn[nH]n2)cc1`: the Potency result in assay [1], in assay [2], in [3], in [6], in assay [7] and in assay [8] was “inactive” throughout. Also, the Potency entry in assay [19], in [15], in [16] and in [17] was “inactive” throughout. Also, the result in [4] and in assay [5] was inactive.
For the compound `CCCCCCC(CO)CCCC` (configuration not stated), the Potency entry in assay [1], in assay [2], in assay [3], in [6], in [7] and in assay [8] was “inactive” throughout. For the same compound, the Potency entry in assay [9], in assay [10], in assay [11], in [12], in assay [13] and in [18] was “inactive” in each case. Besides, the Potency result in assay [14], in assay [15], in assay [16] and in assay [17] was “inactive” throughout. Besides, the outcome in assay [4] and in assay [5] was inactive.
As to `CC(C)C1OCCN1CCOC(=O)NCCCCCCNC(=O)OCCN1CCOC1C(C)C` (configuration not stated), the Potency result in assay [1], in assay [2], in assay [3], in assay [6], in [7] and in assay [8] was “inactive” in each case. Also, the Potency entry in assay [9], in [10], in [11], in assay [12], in assay [13] and in [18] was “inactive” each time. For the same compound, the Potency entry in assay [14], in assay [15], in [16] and in [17] was “inactive” in each case. The outcome in assay [4] and in [5] was inactive.
For `O=S1OCCO1`, the Potency entry in assay [1], in assay [2], in assay [3], in [6], in [7] and in assay [8] was “inactive” in each case. The Potency entry in [9], in assay [10], in assay [11], in [12], in [13] and in [18] was “inactive” in each case. The Potency result in assay [14], in assay [15] and in assay [16] was “inactive” in each case. The result in assay [4] and in [5] was inactive.
With `CN(C)CCCN1c2ccccc2Sc2ccccc21`, the Potency result in assay [1], in assay [2], in assay [3], in assay [6], in assay [7] and in [8] was “inactive” throughout. Besides, the Potency entry in [19], in assay [18], in assay [14] and in assay [16] was “inactive” in each case. Besides, the result in assay [4] and in assay [5] was inactive. Also, the Potency in [17] is 29.8 µM (active).

Values taken from PubChem BioAssay (Tox21).
